Reference: PubChem BioAssay AID2625 (National Center for Advancing Translational Sciences (NCATS), 2010)
Inconclusive results are not listed. Active and inactive are the calls of the source. The call rests on the fitted dose curve; in most records, active means well fitted curve in the direction sought with a large enough effect; inconclusive means small, poorly fitted or top-dose-only effect, or effect the other way, or another doubt; inactive means no such curve, though single readings can be large or run the other way.

The molecules below were run against Pyruvate kinase PKLR (Homo sapiens) (UniProt P30613) (assay: Secondary LDH Assay for Activators of Human Liver Pyruvate Kinase: for Probe SAR). Conditions: purified hPK-L, LDH-coupled NADH fluorescence kinetic; series mostly up to 58.2 µM.
Source text: NIH Chemical Genomics Center [NCGC]
Matthew G. Vander Heiden, M.D., Ph.D. [Harvard Medical School, 77 Avenue Louis Pasteur, Boston, MA 02115]
Human pyruvate kinase liver (hPK-L)enzyme was supplied as a highly purified (>95% pure) preparation from Harvard Medical School and a secondary assay was used to evaluate compounds. This assay couples the formation of pyruvate from hPK-R using lactate dehydrogenase (LDH) and NADH. The depletion of NADH is followed in a fluorescent-based kinetic assay that follows the formation of pyruvate to lactate, as catalyzed LDH. Pyruvate kinase substrates, PEP and ADP, were present in the assay at 0.1 mM and 4 mM respectively. In this kinetic assay initial rates were determined by following the fluorescence of NADH depletion.
NCGC Assay Protocol Summary:
Three uL of substrate mix (final concentration, 50 mM Tris-Cl pH 8.0, 200 mM KCl, 15 mM MgCl2, 0.1 mM PEP, 4.0 mM ADP, and 0.2 mM NADH) was dispensed into black-solid 1536 well plates. 23 nL of compounds were delivered by a pin tool and 1 uL of enzyme mix (final concentrations, 10 nM hPK-L and 1 uM of LDH) was added. Plates were immediately placed in ViewLux (Perkin Elmer) and NADH fluorescence was determined at 30 second exposure intervals for between 3 and 6 minutes. Data were normalized to the uninhibited and EC100 activation using known activators such as fructose-bis-phosphate.

Pyruvate kinase PKLR (Homo sapiens), sequence (P30613 whole entry, looked up): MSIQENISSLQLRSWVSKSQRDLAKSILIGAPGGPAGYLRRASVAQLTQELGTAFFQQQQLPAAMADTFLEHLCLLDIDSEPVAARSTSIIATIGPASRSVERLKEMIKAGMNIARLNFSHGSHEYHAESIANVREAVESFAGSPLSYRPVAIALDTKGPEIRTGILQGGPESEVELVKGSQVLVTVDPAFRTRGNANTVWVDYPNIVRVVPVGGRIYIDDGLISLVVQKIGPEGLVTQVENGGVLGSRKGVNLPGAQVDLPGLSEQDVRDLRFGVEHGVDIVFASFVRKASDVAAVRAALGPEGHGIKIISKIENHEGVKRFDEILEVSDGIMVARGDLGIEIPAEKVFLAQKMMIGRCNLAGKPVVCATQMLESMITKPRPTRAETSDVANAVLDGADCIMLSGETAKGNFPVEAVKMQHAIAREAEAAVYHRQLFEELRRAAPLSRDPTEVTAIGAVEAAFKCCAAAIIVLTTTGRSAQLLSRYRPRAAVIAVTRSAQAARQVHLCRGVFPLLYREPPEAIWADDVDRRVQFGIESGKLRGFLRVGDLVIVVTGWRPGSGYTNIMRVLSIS

outcome, inactive:
CSc1cc2c(s1)c1cnn(Cc3cccc(O)c3)c(=O)c1n2C
Cc1ccc(NS(=O)(=O)c2ccc3c(c2)CC(=O)N3)cc1C
Cc1ccc(NS(=O)(=O)c2cccc(Cl)c2)cc1C
O=C1c2ccccc2C(=O)N1c1cnc2ccccc2c1
O=C1c2ccccc2C(=O)N1C1CCCCC1
O=C1CCc2cc(S(=O)(=O)Nc3cccnc3)ccc2N1
CC(=O)N1CCc2cc(S(=O)(=O)Nc3ccc(C)c(C)c3)ccc21
CC(=O)Nc1cccc(S(=O)(=O)Nc2ccc(C)c(C)c2)c1
Cc1ccc2nc(-c3ccc(C)o3)c(Nc3ccc4c(c3)OCO4)n2c1
CSc1cc2c(s1)c1cnn(Cc3cccc(N)c3)c(=O)c1n2C
Cc1ccccc1NS(=O)(=O)c1ccc2c(c1)CCC(=O)N2
Cc1ccc(NS(=O)(=O)c2ccc3c(c2)oc(=O)n3C)cc1C
Cc1ccc2nc(-c3ccc(C)o3)c(NC3CCCC3)n2c1
Cc1cc(NS(=O)(=O)c2ccc3c(c2)CCC(=O)N3)ccc1F
COc1cccc(N2C(=O)c3ccccc3C2=O)n1
Cc1ccc(N2C(=O)c3ccccc3C2=O)c(C)c1
Cc1ccc(NS(=O)(=O)c2ccc3ccccc3c2)cc1C
O=C1c2ccccc2C(=O)N1c1cncc2ccccc12
Cc1ccc(NS(=O)(=O)c2ccc(N3CCCC3=O)cc2)cc1C
CNc1cccc(S(=O)(=O)N2CCN(S(=O)(=O)c3ccc4c(c3)OCCO4)CC2)c1
O=C1c2ccccc2C(=O)N1c1cccc2cccnc12
Cc1ccc(NS(=O)(=O)c2cc3c(cc2-c2ccco2)NC(=O)CO3)cc1C
O=C1CCc2cc(Cl)c(S(=O)(=O)Nc3ccc(Cl)c(Cl)c3)cc2N1
O=C1CCc2cc(S(=O)(=O)Nc3ccc(Cl)cc3)ccc2N1
Cc1ccc(NS(=O)(=O)c2cc3c(cc2-c2ccsc2)NC(=O)CO3)cc1C
O=C1CCc2cc(S(=O)(=O)Nc3cccc(Oc4ccccc4)c3)ccc2N1
Nc1cccc(S(=O)(=O)N2CCCN(S(=O)(=O)c3ccc4c(c3)OCCO4)CC2)c1
O=C1c2ccccc2C(=O)N1c1nccs1
O=S1(=O)N=C(Oc2cccc(Cl)c2)c2ccccc21
Cc1ccc(C)c(OC2=NS(=O)(=O)c3ccccc32)c1
Cc1ccc(NS(=O)(=O)c2ccc3c(c2)CCCC(=O)N3)cc1C
CC(=O)Nc1ccc(S(=O)(=O)Nc2ccc(C)c(C)c2)cc1
O=C1CCc2cc(S(=O)(=O)Nc3ccc(F)cc3)ccc2N1
Cc1c(Cl)cccc1NS(=O)(=O)c1cc2c(cc1Cl)CCC(=O)N2
O=C1CCc2cc(S(=O)(=O)NCc3ccccc3)ccc2N1
COc1ccc(OC2=NS(=O)(=O)c3ccccc32)cc1
O=C1CCc2cc(S(=O)(=O)Nc3ccc4c(c3)CCC4)ccc2N1
O=C1c2ccccc2C(=O)N1Cc1ccccn1
COc1ccccc1N1C(=O)c2ccccc2C1=O
Cc1ccc(NS(=O)(=O)c2cc3c(cc2Cl)NC(=O)CO3)cc1C
